Source: PubChem
GPR151 ag – activators of human GPR151, primary screen, cell-based, PathHunter beta-arrestin, luminescence. activation, % at 11.2 µM. PathHunter beta-arrestin GPR151 cells. G-protein coupled receptor 151 (Homo sapiens), Q8TDV0. 1% of 650,000 active; in the data active = activation above about 4.9%;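 note: 0% = median of compound wells and 100% = cells with positive control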
FBW7 act – FBW7 E3 ligase activators, primary screen, biochemical, AlphaScreen, human | F-box/WD repeat-containing protein 7 (Homo sapiens), Q969H0 | AID 1259310, 2017 | normalized activity (activation), % at 26.1 µM | 0.13% of 650,000 active | AlphaScreen FBW7–phospho-cyclin E peptide binding, activator screen; in the data active = normalized activity above about 1.9%;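 note: purified mutant Fbw7 with reduced substrate affinity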
Target sequence (Q969H0 whole entry, looked up): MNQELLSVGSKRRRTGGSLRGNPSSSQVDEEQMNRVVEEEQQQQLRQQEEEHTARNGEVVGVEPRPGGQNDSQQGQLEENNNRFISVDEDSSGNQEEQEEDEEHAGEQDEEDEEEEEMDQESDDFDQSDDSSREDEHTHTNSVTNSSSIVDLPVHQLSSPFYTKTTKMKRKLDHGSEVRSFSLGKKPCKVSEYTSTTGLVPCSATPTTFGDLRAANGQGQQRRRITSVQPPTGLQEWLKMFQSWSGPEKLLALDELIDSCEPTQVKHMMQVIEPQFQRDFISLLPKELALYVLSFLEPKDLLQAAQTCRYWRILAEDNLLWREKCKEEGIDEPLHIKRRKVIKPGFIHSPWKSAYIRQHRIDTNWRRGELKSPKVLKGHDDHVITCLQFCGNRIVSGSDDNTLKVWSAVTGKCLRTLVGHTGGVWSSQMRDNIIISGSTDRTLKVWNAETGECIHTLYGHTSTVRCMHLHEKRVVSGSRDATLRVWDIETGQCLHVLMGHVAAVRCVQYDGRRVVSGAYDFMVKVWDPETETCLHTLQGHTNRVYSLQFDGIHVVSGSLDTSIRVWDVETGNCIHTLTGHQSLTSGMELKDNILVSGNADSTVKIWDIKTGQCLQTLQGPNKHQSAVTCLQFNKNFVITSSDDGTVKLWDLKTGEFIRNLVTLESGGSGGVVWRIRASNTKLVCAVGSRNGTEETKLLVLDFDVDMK
TEAD-YAP block – TEAD-YAP interaction inhibition, primary screen, TEAD-YAP interaction inhibitor project, luminescence, HEK-TIYL cells. 1.4% of 640,000 active. inhibition, % at 9.12 µM. AID 1259422, 2018. TEAD-Gal4/YAP UAS-luciferase luminescence; in the data active = inhibition above about 32%;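 note: 0% = median of test compound wells and 100% = reference inhibitor wells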
MITF inh – MITF inhibitors, primary screen, biochemical, AlphaScreen, human; AlphaScreen MITF homodimerization, bead proximity signal; inhibition, % at 2.6 µM; 0.91% of 650,000 active; Microphthalmia-associated transcription factor (Homo sapiens), O75030; in the data active = inhibition above about 50%;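 note: 0% = vehicle wells with protein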
GPR151 confirm – GPR151 activators, triplicate retest, confirmation, cell-based, PathHunter beta-arrestin, luminescence. 6,700 tested, under 10 active. GPR151 PathHunter beta-arrestin cells, 90 min; % of EA-reagent control over plate median. shares compounds with GPR151 ag. AID 1508609, 2020. activation, % at 11.2 µM;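 active = mean percent activation across replicates above the confirmation screen cutoff of 4.91%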
GPR119 counter – GPR119 activators in beta-arrestin cells, counter-screen for GPR151 activator project, cell-based, PathHunter beta-arrestin, luminescence, triplicate | shares compounds with GPR151 ag | 90 min; 0 = compound-well median, 100 = enzyme-acceptor control | activation, % at 11.2 µM | 0.3% of 6,700 active | AID 1508611, 2020;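 active = mean percent activation in the counterscreen above 29.09%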;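 note: counterscreen on off-target GPR119 to flag nonselective hits from the GPR151 activator screen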
Active calls of the source: *; x = no result shown. Only some compounds are listed: those with a hit (about 3.4% of all), similar ones and a draw of the others.

SMILES	GPR151 ag	FBW7 act	TEAD-YAP block	MITF inh	GPR151 confirm	GPR119 counter
CC(C)c1ccc(OCC(=O)NCCCS(=O)(=O)N2CCc3ccccc3C2)cc1	8.2*	0.1	2.1	1.0	0.6	-0.8
Cc1ccc(C(=O)C2C(c3ccccc3F)NC(=O)NC2(O)C(F)(F)F)cc1 (centres undefined)	6.9*	0.2	-2.0	-6.3	1.3	5.9
CCOc1ccc(CN2CCC(C(=O)N3CCN(CC)CC3)CC2)cc1	-0.4	0.2	-1.6	-6.9	x	x
CC1CCCC(N2CCN(S(=O)(=O)Cc3ccccc3)CC2)C1 (centres undefined)	0.3	-0.1	1.9	-1.3	x	x
CC1CCCCN1c1ncccc1C(=O)NC1CCCC1 (centres undefined)	6.4*	0.1	-3.8	30.4	1.4	4.1
Nc1nc(N2CCC(N3CCOCC3)CC2)nc2c1ncn2Cc1ccc(C(F)(F)F)cc1	6.4*	0.0	-11.1	-7.8	-0.5	-1.3
Cc1cc(C)c(S(=O)(=O)NCCc2ccc(S(N)(=O)=O)cc2)c(C)c1	7.1*	0.1	11.8	4.0	0.7	11.0
CCCN(CCC)CCCn1cnc2c([nH]c3ccc(OC)cc32)c1=O	5.1*	-0.2	-1.4	-4.2	0.3	4.9
O=C(Nc1ccccc1)OCC1CCCO1 (centres undefined)	10.6*	0.1	-35.1	3.4	0.0	-4.7
C/C(=N\NC(=O)c1cc(-c2ccco2)[nH]n1)c1ccc(O)cc1	7.4*	-0.1	6.0	8.5	0.3	11.3
COCCNC(=O)C(=O)NCc1ccc(Cl)cc1	-0.8	0.5	2.2	-10.7	x	x
O=C1NC(=S)NC(=O)C1=Cc1cccn1-c1ccc(Cl)c([N+](=O)[O-])c1	1.3	-0.3	17.1	8.1	x	x
COCCCNC(=O)Cc1ccc(F)cc1	-0.3	0.1	9.8	0.1	x	x
O=C(Cc1ccc(F)cc1)Nc1cc(Nc2ccccc2-c2nn[nH]n2)c(C(F)(F)F)cn1	-0.7	0.1	-3.4	2.3	x	x
O=C(COc1ccccc1Cl)N/N=C/c1ccc(F)cc1	-0.6	0.0	-8.3	-7.5	x	x
CCS/C(=C(\C#N)C(N)=O)c1ccc(-c2ccccc2)[nH]1	5.2*	-0.2	6.9	-2.1	0.1	5.4
CCOc1ccc(/C(O)=C2/C(=O)C(=O)N(CCN(CC)CC)C2c2ccc(Cl)cc2)cc1C (centres undefined)	-0.8	-0.2	6.9	1.1	x	x
O=C(Cn1nnc(-c2ccccc2Cl)n1)Nc1ccccc1Cl	4.9*	-0.1	8.7	1.6	0.5	-1.6
Oc1c(Br)cc(/C=C/c2ccc3cccc(O)c3n2)cc1Br	-0.8	0.3	17.1	7.0	x	x
Cn1c(C(=O)N2CCN(c3ccc(F)cc3)CC2)cc2c(=O)n3ccccc3nc21	5.6*	0.2	1.3	-0.8	0.6	7.9
CC[n+]1c(/C=C/N(C)c2ccccc2)oc(-c2ccccc2)c1-c1ccccc1	5.7*	0.0	91.7*	1.9	0.5	18.4
CCOC(=O)c1c(NC(=O)c2cc(=O)c3ccccc3o2)sc2c1CCN(C(C)=O)C2	6.0*	-0.1	1.4	-10.5	0.4	1.9
CCNC(=O)C(=O)NCC1OCCCN1S(=O)(=O)c1ccccc1 (centres undefined)	5.2*	0.1	0.3	1.8	-0.2	-9.1
CCOc1cc(CN2CCc3nnc(C(NS(C)(=O)=O)C(C)C)n3CC2)ccc1O (centres undefined)	8.1*	-0.1	-2.8	-2.7	0.2	1.6
Cc1cc(C(F)(F)F)nc(SCc2ccc(C(=O)O)o2)n1	-0.7	0.1	7.9	6.5	x	x
SMILES	GPR151 ag	FBW7 act	TEAD-YAP block	MITF inh	GPR151 confirm	GPR119 counter
CCOc1ccc2cc(C3CC(c4ccc(Br)cc4)=NN3C(=O)CCC(=O)O)c(Cl)nc2c1 (centres undefined)	2.9	-0.2	-2.5	-3.5	x	x
CC1CCCN(S(=O)(=O)c2ccc([N+](=O)[O-])cc2)C1 (centres undefined)	5.7*	-0.3	-3.9	4.0	1.2	1.6
CC(C)(C)c1ccc(C(=O)Nc2nnc(COc3ccccc3)s2)cc1	0.0	0.3	1.5	2.0	x	x
CC(C)N(CCNC(=O)c1cccc(NCCCN2CCCC2=O)c1)C(C)C	5.0*	0.0	-0.5	3.1	-0.6	5.2
O=C(O)COc1ccc(/C=N/NC(=O)Cn2nnc(-c3ccccc3Cl)n2)cc1	7.8*	0.6	2.9	18.8	-0.4	-11.2
O=C(OCc1cccc([N+](=O)[O-])c1)c1cc(Cl)ccc1O	7.2*	-0.4	18.8	-9.7	0.3	-3.3
COc1cccc(COC(=O)c2n[nH]c3ccccc23)c1	6.9*	-0.1	-14.6	5.4	-1.3	-8.5
COc1cc(C(=O)Nc2nnc(Cc3ccc(Cl)cc3)s2)c([N+](=O)[O-])cc1OC	6.1*	-0.3	11.7	-1.5	1.5	-3.0
O=c1cc(CSc2nc(Nc3ccc4c(c3)OCO4)c3ccccc3n2)nc2ccc(Cl)cn12	0.4	-0.1	-13.8	-3.2	x	x
CC(C)(C)N1CC(CO)OC1c1ccccc1 (centres undefined)	4.9*	0.1	2.4	11.9	-0.7	-4.7
COc1cccc(C(=O)Nc2c3c(nn2-c2ccc(C)cc2)CS(=O)C3)c1 (centres undefined)	-0.7	0.0	-0.1	-1.8	x	x
COc1ccc(C2=NS(=O)(=O)N(C)C(C(=O)N(C)C3CCCCC3)=C2)cc1	11.2*	-0.1	0.5	-9.4	-0.8	-7.8
CC(C)c1ccc(-c2nn(-c3ccccc3)c(=O)c3ccccc23)cc1	5.2*	0.0	1.8	-6.0	0.7	-5.0
COC(=O)c1ccc(C(=O)OC)c(N=CC2=C(O)CC(C)(C)CC2=O)c1	-2.5	0.0	-13.1	-5.6	x	x
Cc1cc(Cl)cc(C)c1OCCCCNCCO	0.5	0.2	-7.8	43.1	x	x
O=C(CSc1nnnn1-c1ccccc1)Nc1ccc(OC(F)(F)F)cc1	7.7*	0.3	5.5	12.2	-0.1	4.8
Cc1cccc(NC(=O)NCC(c2ccc3c(c2)CCN3C)N2CCN(C)CC2)c1 (centres undefined)	5.0*	-0.2	-8.2	8.4	0.4	13.5
O=C(CSc1nnnn1-c1ccc(F)cc1)NCc1ccccc1C(=O)O	10.2*	0.2	-1.1	16.2	-0.3	2.2
COC(=O)c1ccc2c(=O)n(CCc3ccc(S(N)(=O)=O)cc3)c(SCc3c(F)cccc3F)nc2c1	16.1*	0.0	0.2	22.6	0.0	0.7
CCCS(=O)(=O)N1CCc2ccc(NC(=O)Nc3cc(Cl)ccc3OC)cc2C1	0.2	0.0	10.0	8.6	x	x
Cc1ccc(C)c(N2CCN(C(=O)Cn3ncc4ccccc43)CC2)c1	0.2	-0.2	4.6	0.3	x	x
CCOc1ccccc1N(C)S(=O)(=O)c1ccc2[nH]cc(C(=O)N(CC)CC)c(=O)c2c1	5.9*	-0.1	6.4	-9.3	-0.1	7.9
O=[N+]([O-])c1ccc(Sc2nnnn2-c2ccccc2)c([N+](=O)[O-])c1	-0.5	0.5	-9.4	3.4	x	x
COc1ccc(CSc2nnc(-c3cccs3)o2)cc1F	-0.3	0.1	-19.5	2.2	x	x
